This passage reports % cells with GFP-LC3 spots and toxicity results from PubChem BioAssay AID463193 (University of Pittsburgh Molecular Library Screening Center, 2010).

Out of some 190,000 compounds screened, about 1,900 (1%) were called active. The sample holds actives, similar compounds and a random draw of the others, so the mix is not that of the screen.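 How the source made its calls: active means percentage of spot-positive cells more than 3 SD above its plate mean, without a fluorescence outlier flag or 80% toxicity; inconclusive means no clear call, values can overlap the other calls; inactive means the rest.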

The assay is described as follows: autophagy modulators in MEF cells, primary screen, imaging, high-content, MEF GFP-LC3 (AID 463193).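 On % cells with GFP-LC3 spots: spot-positive cell cutoff set from DMSO-treated cells.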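 On toxicity: cell loss after 18 h compound exposure.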 The conditions noted are these: MEF GFP-LC3 puncta imaging, at 10 µM; % cells with GFP-LC3 spots: stronger effect = higher value; toxicity: measured here: cell loss, nuclei count.
`CC(=O)NC1=NN(C(C)=O)C(C)(c2ccc(C)cc2)S1` (centres undefined): the % cells with GFP-LC3 spots was 4% (inactive) and the toxicity was -6.62%.
As for `Cc1cc(C)c2c(n1)nn1c(N3CCN(c4cccc(Cl)c4)CC3)cc(C)nc21`, the % cells with GFP-LC3 spots was 11.4% (active) and the toxicity was 3.85%.
In the same order, the values of `O=C(Cc1c(F)cccc1Cl)Nc1ccc(-n2cnnn2)cc1` are 1.73% (inactive) and 5.48%.
In the same order, the values of `Cc1cc2c(C)nc(N/N=C/c3ccccc3)nc2o1` are 16.3% (inactive) and 2.3%.
In the same order, the values of `CCN(CC)S(=O)(=O)c1cc([N+](=O)[O-])ccc1N=Nc1c(O)n(C)c2ccccc12` are 39.2% (active) and 2.86%.
`O=c1cc(-c2ccccc2)[nH]c2cc(F)ccc12`: the % cells with GFP-LC3 spots was 3.89% (inactive) and the toxicity was determined as -7.91%.
The corresponding values for `CCN(CC)S(=O)(=O)c1ccc(Cl)c(C(=O)NC(C)C(c2cccs2)N2CCCC2)c1` (centres undefined) are 1.61% (inactive) and 7.32%.
As for `Cc1nc2ccccc2cc1O`, the % cells with GFP-LC3 spots is 1.86% (inactive) and the toxicity was -9.74%.
In the same order, the values of `COc1ccc(N2CCN(c3ccc([N+](=O)[O-])nc3)CC2)cc1` are 7.77% (inactive) and 4.08%.
The corresponding values for `COc1ccc(OC)c(NC(=O)CN2CCN(C(=O)c3ccco3)CC2)c1` are 0.967% (inactive) and 2.86%.
The corresponding values for `Oc1c(CN2CCN(c3ccc(F)cc3)CC2)cc(Cl)c2cccnc12` are 52% (active) and 33.9%.
With `COc1ccc(C(=O)Nc2cccc(S(C)(=O)=O)c2)cc1`, the % cells with GFP-LC3 spots was 7.34% (inactive) and the toxicity was determined as 2.69%.
The corresponding values for `C/C(=N\NC(=O)c1ccc(NS(=O)(=O)c2cccs2)cc1)c1ccc2ccccc2c1` are 20.7% (inactive) and -14.3%.
`O=C(c1cccc([N+](=O)[O-])c1)N1CCN(C(=O)c2ccco2)CC1`: the % cells with GFP-LC3 spots was 0.295% (inactive) and the toxicity was determined as 7.8%.
Consider `Cc1ccc2nc(-c3ccccn3)cc(C(=O)Nc3ccc4c(c3)OCO4)c2c1`, for which the % cells with GFP-LC3 spots was 4.19% (inactive) and the toxicity came out at 13.2%.
Take `Cc1ncoc1C(=O)NCCC(c1ccccc1)c1ccccc1`: the % cells with GFP-LC3 spots was 18% (inactive) and the toxicity was 11.5%.
The corresponding values for `Cc1ccc(-n2c(O)c(C=Nc3ccc(S(=O)(=O)Nc4ncccn4)cc3)c3ccccc3c2=O)cc1C` are 3.56% (inactive) and -8.78%.
The corresponding values for `COc1ccc(OC)c(NC(=O)Cn2c(=O)oc3ccccc32)c1` are 18.4% (active) and 3.57%.
In the same order, the values of `N=c1c2c(-c3ccccc3)c(-c3ccccc3)oc2ncn1Cc1ccco1` are 5.09% (inactive) and -0.176%.
Turning to `Cc1ccc(NC(=O)C(=O)NCc2ccc(/C=N/NC(=O)c3c(C)nc4cc(C)ccn34)o2)cc1`, the % cells with GFP-LC3 spots is 7.6% (inactive) and the toxicity is -9.46%.
`CCOC(=O)N1CCN(C(=O)c2ccccc2N(Cc2ccccc2)S(=O)(=O)c2ccc(OC)cc2)CC1`: the % cells with GFP-LC3 spots was 19.1% (inactive) and the toxicity is 5.8%.
The corresponding values for `CCc1nnc(NC(=O)/C=C/c2ccc(C)o2)s1` are 3.65% (inactive) and 1.45%.
For `Cc1c(/C=N\NC(=O)c2cc3ccccc3o2)c2ccccc2n1C`, the % cells with GFP-LC3 spots was 7.46% (active) and the toxicity was 40.9%.
In the same order, the values of `CCOc1cc(NC(=O)c2ccccn2)c(OCC)cc1NC(=O)c1ccc(OC)cc1` are 2.17% (inactive) and 23.7%.
The corresponding values for `COC(=O)COc1ccc(C2NC(=O)NC(C)=C2C(=O)NCc2ccccc2)cc1OC` (centres undefined) are 0.797% (inactive) and 20.4%.
The corresponding values for `CCC1=C(C(=O)OC)C(c2cc(OC)ccc2OC)C(C#N)=C(N)O1` (centres undefined) are 2.22% (inactive) and -10.7%.
Consider `COc1cc(/C=N\Nc2ccc([N+](=O)[O-])cn2)ccc1OCC(=O)O`, for which the % cells with GFP-LC3 spots is 1.45% (inactive) and the toxicity came to -6.18%.
The corresponding values for `CC[C@H]1OC(=O)[C@H](C)[C@@H](O[C@H]2C[C@@](C)(OC)[C@@H](O)[C@H](C)O2)[C@H](C)[C@@H](O[C@@H]2O[C@H](C)C[C@H](N(C)C)[C@H]2O)[C@](C)(O)C[C@@H](C)[C@@H]2N[C@@H](COCCOC)O[C@H]([C@H]2C)[C@]1(C)O` are 10.6% (inactive) and 20.5%.
In the same order, the values of `CC1(C)C2CCC1(C)C(OC(=O)c1ccc(O)cc1)C2` (centres undefined) are 19.1% (inactive) and 2.39%.
The corresponding values for `C(=N\N1CCN(c2ccccn2)CC1)/C1=C(N2CCOCC2)C(=C/c2ccccc2)/CC1` are 21.9% (inactive) and 10.4%.
Take `CCOC(=O)C1CCCN(C(=O)C2CCN(c3nnc(-n4cccc4)s3)CC2)C1` (centres undefined): the % cells with GFP-LC3 spots was 15.3% (active) and the toxicity was determined as 6.19%.
`CNc1nccc(-c2ccc(Cl)cc2)c1C#N`: the % cells with GFP-LC3 spots was 0.668% (inactive) and the toxicity was -6.73%.
The corresponding values for `Nc1nonc1-c1nc2ccccc2n1CCC(=O)O` are 6.83% (inactive) and 0.889%.
The corresponding values for `Cc1cccc(OCCNC(=S)NC(=O)c2cccnc2)c1` are 4.78% (inactive) and 1.96%.
For `CCN1C(=O)/C(=C2/Sc3ccc(OC)cc3N2C)SC1=Nc1ccc(C)cc1`, the % cells with GFP-LC3 spots was 24.8% (active) and the toxicity was determined as -15%.
As for `Cc1ccc(CC(=O)Nc2cccc(C#N)c2)cc1`, the % cells with GFP-LC3 spots is 1.19% (inactive) and the toxicity is -8.28%.
In the same order, the values of `O=C(O)CC(Cc1ccccc1)C(=O)Nc1ccc([N+](=O)[O-])cc1` (centres undefined) are 1.42% (inactive) and -2.46%.
In the same order, the values of `COc1cccc(OC)c1C(=O)Nc1ccc(N2CCCCC2)cc1` are 4.97% (inactive) and 0.418%.
As for `CCc1ccc(Oc2coc3cc(OC(=O)c4cc5ccccc5oc4=O)ccc3c2=O)cc1`, the % cells with GFP-LC3 spots is 1.87% (inactive) and the toxicity is -5.27%.
The corresponding values for `CCCCN(CC)C(=O)c1ccccc1Oc1ccccc1` are 7.48% (inactive) and -0.889%.
In the same order, the values of `C/C(=N/Nc1ccc(Cl)cc1)c1cnnc(-c2ccccc2)n1` are 45.6% (active) and -1.98%.
The corresponding values for `CC(C)NC(=O)NCCCCCCS(C)=O` (centres undefined) are 22.5% (inactive) and 23.6%.
